# Test results published in PubChem BioAssay (NCI).
# About 83,000 compounds went through this panel and 20% of them were active in at least one assay; those are over-represented in the sample as a whole.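 Plates (96-well) were seeded with cells, treated with compound at one concentration, and incubated for 48 hours before percent growth was determined.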 Unmarked numbers belong to inactive results. Active and inactive are the calls of the source. How the source made its calls: active means growth percent below 10; inactive means the rest.
# Test system: MDA-MB-468 breast
# Assay: NCI-60 one-dose screen, 48 h (100 = growth as untreated, 0 = no growth, -100 = all killed)
# Conditions: 10 µM unless noted
row,SMILES,growth
1,COc1cc2cc(NCc3ccc(OC(F)F)cc3)nc(C)c2cc1OC,64.4%
2,CN(C[C@@H]1COCCO1)S(=O)(=O)Nc1ccc2ccc3ncc(-c4cnn(C)c4)cc3c(=O)c2c1,49.9%
3,Cc1c(C(=O)/C=C/c2ccc(Cl)cc2)nnn1-c1ccc2oc(=O)ccc2c1,85.9%
4,CCOC(=O)c1sc(-c2ccc(OS(=O)(=O)C[C@]34CCC(CC3=O)C4(C)C)c(C=O)c2)nc1C,3.2% (active)
5,CC(C)(C)n1cc(-c2ccnc(NCCNS(=O)(=O)c3ccc(O)cc3)c2)c(-c2cccc(O)c2)n1,91.8%
6,CC(=O)OC/C=C(/C)C[P+](c1ccccc1)(c1ccccc1)c1ccccc1,1.61% (active)
7,CCN(CC)c1ccc(/C=N/NC(=O)c2ccc(S(N)(=O)=O)cc2)cc1,1.85% (active)
8,O=C(Nc1ccc(-n2cc(-c3ccncc3)c(-c3ccc(Cl)c(O)c3)n2)cc1)Nc1cc(C(F)(F)F)cc(C(F)(F)F)c1,13.9%
9,CC(=O)Nc1ccc(Sc2ccc(NC(C)=O)cc2)cc1,100%
10,CO/N=C1\CCc2c(sc(NC(=O)c3cccc(C(F)(F)F)c3)c2C(N)=O)C1,29.9%
11,Cc1cc(C(=O)c2ccccc2)c(C)c2c1[nH]c1ccc(Cl)cc12,-7.26% (active)
12,CCCCC1CCCCN1C(=O)OCC (stereo not given),114%
13,COc1ccc(C2CC(c3ccc(Nc4nc(Nc5ccc(F)cc5)nc(Nc5ccc(Cl)cc5)n4)cc3)=NN2C(C)=O)cc1 (stereo not given),104%
14,OC(CSc1ccccc1)CN1CCN(c2ccc(Cl)cc2)CC1 (stereo not given),86.7%
15,O=C(/C=C/c1ccccc1Cl)c1cccc(OCCCCOc2cccc(C(=O)/C=C/c3ccccc3Cl)c2)c1,110%
16,COC1=C(OC)C(=O)c2ccccc2C1=O,-34% (active)
17,C=CCc1c(O)c(C(=O)/C=C/c2ccc(Cl)cc2)c(OC)c2ccoc12,19.9%
18,Cn1c(=O)c2nc(/C=C/c3ccccc3)c(=O)[nH]c2n(C)c1=S,103%
19,COc1ccc(/C=C2\N=C(c3ccccc3)N(C(=O)c3ccccc3O)NC2=O)cc1,106%
20,CCc1nc2cc(/C=C/C(=O)NO)ccc2c(=O)n1CCc1ccc(OC)cc1,14.1%

row,SMILES,growth
1,Nc1nc2ccc(CNc3ccc(C(=O)NC(CC(=O)O)C(=O)O)cc3)cc2c(=O)[nH]1 (stereo not given),81.6%
2,CCCCN(Cc1ccc(C(=O)NO)cc1)C(=O)Nc1ccc(OCCCCCCCCCn2cc(CCCCC(=O)N[C@H](C(=O)N3C[C@H](O)C[C@H]3C(=O)NCc3ccc(-c4scnc4C)cc3)C(C)(C)C)nn2)cc1,0.0949% (active)
3,[Ag].[Ag].[NH-]S(=O)(=O)c1ccc(N=Nc2cc(N=Nc3ccc(S([NH-])(=O)=O)cc3)c3c(NC(=O)C(Cl)Cl)cccc3c2OC(=O)C(Cl)Cl)cc1.[c-]1nccs1.[c-]1nccs1,61.4%
4,COc1cc(-c2n/c(=C\c3c(O)[nH]c4ccccc34)cc3c2=Nc2ccccc2-3)cc(OC)c1OC,5.24% (active)
5,CCN1CCN(C(=O)[C@]23CC[C@@H](C)[C@H](C)[C@@H]2C2=CC[C@@H]4[C@@]5(C)C/C(=C/c6ccncc6)C(=O)C(C)(C)[C@@H]5CC[C@@]4(C)[C@]2(C)CC3)CC1,-1.64% (active)
6,CC(=O)c1ccc(Nc2nc(Cl)nc(Oc3c(Cl)cccc3Cl)n2)cc1,93.3%
7,Cn1cc(-c2nn3cc(-c4cccnc4)nc3s2)c2ccccc21,-2.67% (active)
8,O=C(CCNNC(=O)c1ccncc1)NCc1ccccc1,75%
9,CC1(C)CC([P+](c2ccccc2)(c2ccccc2)c2ccccc2)=NN1,-12.9% (active)
10,O=C(Nc1ccc(CO)cc1)c1ccccc1Nc1ccnc(C(F)(F)F)c1,123%
11,C/C(=C(/c1ccc(O)cc1)c1ccc(Cl)cc1)c1ccccc1,-71.9% (active)
12,Cc1ccc(C2CC(c3ccc(Nc4ccnc5cc(Cl)ccc45)cc3)=NN2C=O)cc1 (stereo not given),33%
13,CCCCCCCCCN(CCCCCCCCC)C(C)C(=O)c1ccc2cc(Br)c3ccccc3c2c1 (stereo not given),99.2%
14,Nc1c(C(=O)Nc2ccccn2)sc2nc3c(cc12)CCCCC3,27.7%
15,O=C(CCc1ccccc1)N1CCN(C(=O)CCc2ccccc2)CC1,111%
16,CC/C=C\C[C@H](O)C/C=C1/C(=O)C=C[C@@]1(C)C/C=C\CCCC(=O)OC,105%
17,CCn1c2ccc(/C=N/OCCCN(C)C)cc2c2cc(/C=N/OCCCN(C)C)ccc21,-66.6% (active)
18,CCCCn1c(=O)[nH]c(N)c(C(c2ccc(F)cc2)c2c(N)[nH]c(=O)n(CCCC)c2=O)c1=O,51.2%
19,O=C(N/N=C/c1ccc(Cl)cc1Cl)c1ccc2nc(-c3ccc(Cl)cc3)[nH]c2c1,-44.1% (active)
20,O=C(c1c[nH]c2ccccc12)c1n[nH]c(=S)n1-c1cccc(Br)c1,98.7%
